Test results from publication PMC7819943, “Rice protein-binding microarrays: a tool to detect cis-acting elements near promoter regions in rice”.
Over roughly 68,000 sequences, “fluorescence intensity (a.u.)” has its median near 9,100; the highest 2% begin near 16,000. The full list was thinned out, with the highest values kept by preference.

What follows are sequences tested against OsWRKY34 (Oryza sativa, UniProt Q0JBA9 1-250) (assay: protein-binding microarray (RPBM); PBS, 2% BSA, 51.3 ng/ul salmon testes DNA, 50 uM zinc acetate, 200 nM TF, 25 C, 1 h; high values mean tight binding). Conditions: protein: recombinant; tags: N-terminal polyhistidine and DsRed monomer fusion (pET32a); label: CyDye5-dUTP incorporated in the synthesized complementary strand; 3' TTTTT single-stranded linker to array surface; dsDNA, one strand shown.
OsWRKY34, sequence (Q0JBA9 entry or part of it): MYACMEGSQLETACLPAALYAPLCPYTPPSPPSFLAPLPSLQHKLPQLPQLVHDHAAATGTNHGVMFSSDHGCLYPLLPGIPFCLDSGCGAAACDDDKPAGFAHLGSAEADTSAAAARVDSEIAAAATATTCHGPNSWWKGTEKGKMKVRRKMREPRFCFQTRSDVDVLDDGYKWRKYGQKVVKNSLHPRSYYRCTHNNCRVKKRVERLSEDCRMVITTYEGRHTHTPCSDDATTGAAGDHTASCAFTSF
In short: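 Binding signal here means per-feature fluorescence intensity in arbitrary units. The values were read on an Axon 4000B scanner after a custom Agilent array, double-stranded by primer extension with Cy5-dUTP, was incubated with 200 nM protein at 25 °C for 1 h in PBS with 2% BSA, salmon testes DNA and 50 µM zinc acetate, then washed. The proteins were transcription factors with an N-terminal polyhistidine tag and DsRed, expressed in E. coli BL21-CodonPlus and purified on Ni–NTA.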

Q: How did the binding signal turn out when “TTTGTCCTGGGCTTCTTTCGGCCCAATCTCTCTCCCGTCGCGGAGTCACCTAGTGCAG” was run?
A: Its binding signal is 11100 fluorescence intensity (a.u.).

Q: Which binding signal does the source give for “ACTGTTTATAGGGTAGGGGTAAGGTTGTGTTCATATAGGTCGGAGTCACCTAGTGCAG” here?
A: The binding signal was 11700 fluorescence intensity (a.u.).

Q: “GGTGCGGCGGTGGGCGGCATGGAGATGGGGAGAGGAGGCGCGGAGTCACCTAGTGCAG” was tested. Which binding signal did it give?
A: Its binding signal is 10600 fluorescence intensity (a.u.).

Q: For “TCTCCTGGTTTTGTGTGTTAGCGCTGTCAGTGTGTGGGTGCGGAGTCACCTAGTGCAG”, which binding signal is on record?
A: Its binding signal is 8120 fluorescence intensity (a.u.).

Q: With “GGGTGGGGTGGGCCTGGGCTGATGCATGTTTGGCGCTTAGCGGAGTCACCTAGTGCAG” as the sequence, how does the binding signal read?
A: Its binding signal is 21200 fluorescence intensity (a.u.).

Q: How did the binding signal turn out when “TCGGAGTGGGGAGATGGTGTCGGGGTGCTGGGTTTCCGGGCGGAGTCACCTAGTGCAG” was run?
A: Its binding signal is 13100 fluorescence intensity (a.u.).

Q: For “TGGGGATGGAGCTTGCCTGGGTGGTGGTGAGGGCGCAGTTCGGAGTCACCTAGTGCAG”, which binding signal is on record?
A: Its binding signal is 8680 fluorescence intensity (a.u.).

Q: For “TCCGGGCTGGGTGGGTGGGGTGGGGATGGAGCTTGCCTGGCGGAGTCACCTAGTGCAG”, which binding signal is on record?
A: The binding signal was 24100 fluorescence intensity (a.u.).

Q: With “GGGTGGGTGGGGCGGTGCTTTCCTGGAGATGGGAGAGTGGCGGAGTCACCTAGTGCAG” as the sequence, how does the binding signal read?
A: The binding signal was 23000 fluorescence intensity (a.u.).

Q: Which binding signal does the source give for “CTGGGGTTGGCCTGGGCTGATATATGTTTGGCGCTCAAAACGGAGTCACCTAGTGCAG” here?
A: The binding signal was 11100 fluorescence intensity (a.u.).

Q: For “GGGTGCTGGGGCTTTGGCTGCCTTGACTTGGATTGCCTTCCGGAGTCACCTAGTGCAG”, which binding signal is on record?
A: The binding signal was 8640 fluorescence intensity (a.u.).

Q: With “GAGGGATGTCTTATATCTAGTTTTGTGGTTGGAGGATGATCGGAGTCACCTAGTGCAG” as the sequence, how does the binding signal read?
A: The binding signal was 8770 fluorescence intensity (a.u.).

Q: For “TCTGTGTTGGCGAGAGTTGGTGTCTGGAATTGGGCTTGGTCGGAGTCACCTAGTGCAG”, which binding signal is on record?
A: Its binding signal is 9200 fluorescence intensity (a.u.).

Q: With “GTTCTATTGTACTGGTCAGTTCAGTGGACTCGGTTCTGTTCGGAGTCACCTAGTGCAG” as the sequence, how does the binding signal read?
A: The binding signal was 9260 fluorescence intensity (a.u.).

Q: For “CTACACTGTCTTGCTCGCTCATTGTCTCTCTCTGCATTTGCGGAGTCACCTAGTGCAG”, which binding signal is on record?
A: The binding signal was 8580 fluorescence intensity (a.u.).

Q: For “TATGTTCGGTATCGTATTAAATCTACTCCTATTTGTACCTCGGAGTCACCTAGTGCAG”, which binding signal is on record?
A: The binding signal was 8570 fluorescence intensity (a.u.).

Q: Which binding signal does the source give for “TTTTGTTCGCTACTATAGGCCCACACGTCTGTGCCCATGGCGGAGTCACCTAGTGCAG” here?
A: The binding signal was 8660 fluorescence intensity (a.u.).

Q: Which binding signal does the source give for “CTCCTCTTCTTCTCTTCTCCTTCGTTGGGCGTGGGCGTCGCGGAGTCACCTAGTGCAG” here?
A: Its binding signal is 12400 fluorescence intensity (a.u.).

Q: Which binding signal does the source give for “CCGACGCCTACTACTTCGCCCACTAGCCACGCGTGCTGCCCGGAGTCACCTAGTGCAG” here?
A: Its binding signal is 9050 fluorescence intensity (a.u.).

Q: For “TACTGTATAGTTGTTACAACTTCCTTTTTAATTATTCAATCGGAGTCACCTAGTGCAG”, which binding signal is on record?
A: The binding signal was 8060 fluorescence intensity (a.u.).

Q: For “GGTCAAATACGTACTAAAAAGTCAACGGTGTCAAACATTTCGGAGTCACCTAGTGCAG”, which binding signal is on record?
A: Its binding signal is 12900 fluorescence intensity (a.u.).

Q: How did the binding signal turn out when “GACGAATGGTCAAACACGTACTAAAAAGTCAACGGTGTCACGGAGTCACCTAGTGCAG” was run?
A: Its binding signal is 12200 fluorescence intensity (a.u.).

Q: For “AAGACGAATGATCAAACACGTACTAAAAAAGTCAACGGTGCGGAGTCACCTAGTGCAG”, which binding signal is on record?
A: Its binding signal is 11600 fluorescence intensity (a.u.).

Q: “GAATGGTCAAACACGTACTAAAAAAGTCAACGGTGTCAAACGGAGTCACCTAGTGCAG” was tested. Which binding signal did it give?
A: Its binding signal is 17500 fluorescence intensity (a.u.).

Q: Which binding signal does the source give for “AATGGTCAAACACGTATTTAAAAAGTCAACGGTGTCAAACCGGAGTCACCTAGTGCAG” here?
A: The binding signal was 14100 fluorescence intensity (a.u.).

Q: Which binding signal does the source give for “AGACGAATGGTCAAACACGTATTAAAAAGTCAACGGTGTCCGGAGTCACCTAGTGCAG” here?
A: Its binding signal is 19700 fluorescence intensity (a.u.).

Q: How did the binding signal turn out when “CTAATGGTTCTGATCGCCGTGCCTAACCCTAGCCCCATATCGGAGTCACCTAGTGCAG” was run?
A: The binding signal was 8400 fluorescence intensity (a.u.).

Q: How did the binding signal turn out when “TCTTTTGCTTCTGTTCTGCACCGGTCTCTCTGATGGATGTCGGAGTCACCTAGTGCAG” was run?
A: Its binding signal is 9680 fluorescence intensity (a.u.).

Q: With “AATAGATGACATTGTTGACTTATTCTTACATGTTTGCCCACGGAGTCACCTAGTGCAG” as the sequence, how does the binding signal read?
A: The binding signal was 9350 fluorescence intensity (a.u.).

Q: How did the binding signal turn out when “TCCACCTCCTAGCGAAATGCATGGTTGGCCAAACAACACACGGAGTCACCTAGTGCAG” was run?
A: The binding signal was 8300 fluorescence intensity (a.u.).

Q: Which binding signal does the source give for “TGACAATGGTGTTGCATCTCCAAAGCTGCAGAAACAAACACGGAGTCACCTAGTGCAG” here?
A: Its binding signal is 48300 fluorescence intensity (a.u.).

Q: How did the binding signal turn out when “AATTGCTGTTGACCTGTTGTTGTGCTCCAACATCCAAACACGGAGTCACCTAGTGCAG” was run?
A: Its binding signal is 8290 fluorescence intensity (a.u.).

Q: Which binding signal does the source give for “TACGAGGAGGGCCCATGCGTCGGTGGGTAGGGTGAAAAGACGGAGTCACCTAGTGCAG” here?
A: Its binding signal is 8690 fluorescence intensity (a.u.).

Q: How did the binding signal turn out when “GGAGGGTGGAGGGCGGAGGACGGAGGTGGTGGCGCCGCGCCGGAGTCACCTAGTGCAG” was run?
A: Its binding signal is 9550 fluorescence intensity (a.u.).

Q: For “GAGGTGGTGGAGGAGGAGGCCAGGGGTTCGTTGGCGGCGGCGGAGTCACCTAGTGCAG”, which binding signal is on record?
A: The binding signal was 8840 fluorescence intensity (a.u.).

Q: Which binding signal does the source give for “GAAAGTGGGAGAGAGAATAGGTTGGGGTGGTTGGTTTGGGCGGAGTCACCTAGTGCAG” here?
A: Its binding signal is 14700 fluorescence intensity (a.u.).

Q: For “ACTAACGAAATTACTACTTCGTAGGGGTAGGGGTGGCGTGCGGAGTCACCTAGTGCAG”, which binding signal is on record?
A: Its binding signal is 9370 fluorescence intensity (a.u.).

Q: “GGAGGAGGTGGCGGCGGAGGGGTTGGTGGTGGAGGTGGTCCGGAGTCACCTAGTGCAG” was tested. Which binding signal did it give?
A: Its binding signal is 20800 fluorescence intensity (a.u.).

Q: With “AGGAGGGCGGGGTCGTCGTCGTCCGGGGTGGTGGTGGCCGCGGAGTCACCTAGTGCAG” as the sequence, how does the binding signal read?
A: Its binding signal is 17000 fluorescence intensity (a.u.).

Q: How did the binding signal turn out when “GCTGGCGCCGGAGAGAGAGAGTGGGTTGGTTGTAATAAATCGGAGTCACCTAGTGCAG” was run?
A: Its binding signal is 9290 fluorescence intensity (a.u.).

Q: “GACCTTTGGGTAGGGGTGGGGATGGGGCGAAATTACTAAACGGAGTCACCTAGTGCAG” was tested. Which binding signal did it give?
A: Its binding signal is 30300 fluorescence intensity (a.u.).

Q: How did the binding signal turn out when “TGGGGATGGGGAATTGACCTGGGTAGGGGTGGTAATTGGGCGGAGTCACCTAGTGCAG” was run?
A: The binding signal was 16000 fluorescence intensity (a.u.).

Q: Which binding signal does the source give for “AATAAAGTTGGGTGGTTGGGGCGCGCGATAGGAGTAAATCCGGAGTCACCTAGTGCAG” here?
A: Its binding signal is 17400 fluorescence intensity (a.u.).

Q: How did the binding signal turn out when “TGGTGGTGAGGAGGAGGAGGAGGAGGGCGGGGTCGTCGTCCGGAGTCACCTAGTGCAG” was run?
A: The binding signal was 16200 fluorescence intensity (a.u.).

Q: “GCGGGGTTGGAGGAGGAGGAGGTGGTGGTGGTGGTGGTGGCGGAGTCACCTAGTGCAG” was tested. Which binding signal did it give?
A: The binding signal was 15300 fluorescence intensity (a.u.).
